The source of these data is PubChem BioAssay AID485275 (NMMLSC, 2010).

Hit rate of the full screen: of about 330,000 compounds, about 1,400 (0.42%) were called active. The entries come from a sample that favours actives as a whole. A number with no mark means an inactive call.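 The calls were made as follows: active = plate passing quality check with inhibition over a set limit, or well fluorescence over plate mean plus 4 SD; inactive = the rest.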

The nature of this assay: inhibitors of Candida efflux pumps in yeast, primary screen, S. cerevisiae, Nile Red, multiplex (AID 485275).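 Also: Nile Red retained in pooled yeast measured as flow cytometry median fluorescence; 0% = buffer negative control and 100% = Enniatin B positive control; higher means more Nile Red kept so more efflux inhibition.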 The settings on record: S. cerevisiae Candida pump triplex, at 10 µM, active compounds read high.
In the case of `Clc1cccc(-c2nc3nc4ccccc4nc3n2Cc2ccco2)c1`, the inhibition is -0.17%.

As for `CC1CCN(C(=O)CCNC(=O)c2ccccc2)CC1`, the inhibition is -0.28%. For the compound `COc1ccc(NC(=O)Cn2ncn3c(cc4ccccc43)c2=O)c(OC)c1OC`, the inhibition was 0.03%. Next, `CCCNC(=O)N1CCC(c2ccc3c(c2)OCO3)CC1`: 0.01%.

Consider `O=C(CSc1nnc(-c2cnccn2)n1Cc1ccco1)c1ccc(Cl)c(Cl)c1`, for which the inhibition was -0.1%.

On to `CCCn1c2ccccc2c2cnn(CC(=O)NCCCN3CCCCC3CC)c(=O)c21` (stereo not drawn), for which the inhibition was 0.02%. Consider `c1cnc(Nc2nc(-c3ccc4ccccc4c3)cs2)nc1`, for which the inhibition is 0.79% (active).

Regarding `CCN(C(=O)CSc1nnc(-c2ccc(OC(F)F)cc2)n1N)C1CCS(=O)(=O)C1` (stereo not drawn), the inhibition was 0.02%. For `CCOC(=O)c1[nH]ncc1CN1CCCC(C(=O)c2ccc(OC)cc2C)C1` (stereo not drawn) the value was 0.25%; for `CC(C)n1c(COc2ccccc2)nc2ccccc21`, 0.39%; for `CCOc1ccc2nc(Cl)c(C3CC(c4ccccc4)=NN3C(=O)c3cccs3)cc2c1` (stereo not drawn), 0.46% (active). As for `CCCCCC(=O)NC(=S)NNC(=O)c1ccc([N+](=O)[O-])cc1`, the inhibition was 0.09%. For `COc1cc(Cl)c(C)cc1NC(=O)CSc1nnc(-c2cccnc2)n1Cc1ccco1`, the inhibition is 0.03%.

With `CC(/C=C/c1ccco1)=N/NC(=O)C1COc2ccccc2O1` (stereo not drawn), the inhibition was 0.12%.

Turning to `COc1ccccc1/C=C/C=N/n1c(-c2ccc(Cl)cc2Cl)n[nH]c1=S`, the inhibition is 0.42% (active). Consider `CC(C)(C)C1CCC(=NNC(=O)c2cc(-c3ccccc3)n[nH]2)CC1` (stereo not drawn), for which the inhibition is 0.31%. For `Cc1cc(N(C)C)cc(C)[n+]1[O-]` the value was -0.18%; for `CC(C)N(c1ccccc1)c1ncnc(NCCC(=O)O)c1[N+](=O)[O-]`, 0.29%; for `CN1CCN(Cc2c(C(=O)N3CCc4ccccc4C3)nc3ccc(Cl)cn23)CC1`, 0.16%. `O=C(/C=C/c1ccc([N+](=O)[O-])cc1)NCCSCc1ccco1`: the inhibition was 0.15%. Consider `C/C(=C\c1ccco1)CN1CCC(N2CCC(C(=O)N3CCOCC3)CC2)CC1`, for which the inhibition is -0.13%. For `Cc1ccc(-c2csc(NC3OC(=O)c4ccccc43)n2)cc1` (stereo not drawn) the value was 0.03%; for `CN(C)c1nc2n(c(=O)n1)CCO2`, 0.06%; for `Cc1ccc2c(C)c(C(=O)N(C)Cc3ccncn3)oc2c1C`, 1.25%.

As to `CCCCN1C(=O)/C(=C2/Sc3ccc(Cl)cc3N2CC)SC1=S`, the inhibition is -0.02%. For `CCCCN1C(=O)CCC(C(=O)O)C1c1ccc(OC)cc1` (stereo not drawn) the value was 0.12%; for `COc1c(C(C)C)oc2cc3oc(=O)ccc3cc12`, 0%; for `Cc1cc(C(=O)NC2CC(C)(C)Cc3c2cnn3-c2ccccc2)n[nH]1` (stereo not drawn), 0.03%. For `CC(=O)C1(C)N(O)C(C)(C)C(c2cccs2)=[N+]1[O-]` (stereo not drawn), the inhibition was -0.09%. On to `Cc1ccc(-n2c(C)cc(/C=N\NC(=O)CC(=O)NC(C)C)c2C)cc1`, for which the inhibition is -0.13%.

Consider `COc1ccc2sc(-c3ccccc3OC)c(-c3ccc(OCCN4CCCC4)cc3)c2c1`, for which the inhibition was 198% (active). Next, `COc1cc(OC)cc(-c2sc3ccc(OC)cc3c2-c2ccc3cc[nH]c3c2)c1`: -0.09%. For `O=C(NN1C(=O)C2C3C=CC(O3)C2C1=O)c1ccncc1` (stereo not drawn) the value was 0.07%; for `O=C(NCc1nnc(SCC(=O)N2CCCCCC2)o1)c1ccc(F)cc1`, -0.18%. For `O=C(COC(=O)COc1cc(Cl)c(Cl)cc1Cl)NC1CC1` the value was 0.12%; for `COC(=O)/C(=C1\Oc2ccc(C(C)(C)C)cc2S1)C(F)(F)F`, -0.15%. On to `CCOCCCn1c(NN)nc2ccccc2c1=O`, for which the inhibition was 0.04%. `O=C(CN1C(=O)c2cccnc2Oc2ccc(Cl)cc21)NCCc1ccccc1`: the inhibition is -0.23%. On to `O=C1NC(=O)C2C1C(c1ccc([N+](=O)[O-])cc1)=NN2Cc1ccccc1` (stereo not drawn), for which the inhibition was 1.09% (active). For the compound `COc1ccc(S(=O)(=O)N2CCOC2CNC(=O)C(=O)NCc2ccc(F)cc2)cc1` (stereo not drawn), the inhibition was 5.66% (active).

As for `COc1ccc(Cc2nc3ccc(C(=O)N4CCC(N(C)C)C4)cc3o2)cc1` (stereo not drawn), the inhibition is -0.47%.

With `CCn1c(SCC(=O)NC2CC2)nnc1-c1ccccn1`, the inhibition is -0.04%. Next, `O=C(CN1C(=O)C2C3CCC(C3)C2C1=O)Oc1ccc2ccccc2c1` (stereo not drawn): 5.45% (active); `CC(=O)N1CCN(CC(C)(C)NS(=O)(=O)c2ccc(C)cc2)CC1`: 0.16%. For `CCOC(=O)c1c(NC(=O)C2(C)Cc3ccccc3C(=O)O2)sc2c1CCCC2` (stereo not drawn) the value was 0.15%. In the case of `COc1ccc(C(=O)C2CCCN(Cc3cccn3-c3ccccn3)C2)c(C)c1` (stereo not drawn), the inhibition was 0.98% (active).

Take `O=C(COc1ccc(Cl)cc1)Nc1ccc2c(c1)OCO2`: the inhibition was 0.16%. For `Cc1csc(NC(=O)c2ccc(C)s2)n1` the value was 0.06%. For `CC12CCC(C(=O)N(NC(=O)c3ccccc3O)C1=O)C2(C)C` (stereo not drawn) the value was -0.08%. For `Cc1ccc(C(=O)Nc2ccc(NC(=O)c3cccs3)cc2)c(C)c1`, the inhibition was 0.18%.

On to `COc1ccc(CCNC(=O)C(=O)NCC2OCCN2S(=O)(=O)c2ccc(F)cc2)cc1OC` (stereo not drawn), for which the inhibition was 0.07%. For `CCc1ccc(/C=N/NC(=O)c2ccc(OC3CCCC3)cc2)s1`, the inhibition was -0.12%. In the case of `Nc1nc(O)c(CC(=O)O)s1`, the inhibition is 0.36%. For `Nc1ccc2nc3c(=O)[nH]c(=S)[nH]c3nc2c1` the value was 0.97% (active); for `CCOC(=O)C1CCN(C(=O)CN2C(=O)NC(C)(c3ccc4cc(OC)ccc4c3)C2=O)CC1` (stereo not drawn), -0.03%; for `O=C(Nc1nccs1)c1cc(S(=O)(=O)N2CCOCC2)c(Cl)cc1Cl`, -0.05%.

As for `O=C(NCC1CCCO1)c1ccccc1-c1nc(-c2ccccc2Cl)no1` (stereo not drawn), the inhibition was -0.05%.

As to `O=c1[nH]c2ccccc2n2c(-c3ccccc3)nnc12`, the inhibition is 0.01%.

Take `COc1ccc2cc(C3=CC(=O)C[C@H](c4ccc5c(c4)OCO5)C3)ccc2c1`: the inhibition was -0.01%. Next, `Fc1ccccc1/C=N/n1c(-c2cccnc2)n[nH]c1=S`: -0.01%; `CC(=O)Nc1ccc(S(=O)(=O)N2CCC(C(=O)NC3CC3)CC2)cc1`: -0.06%. Take `Cc1nn(C)cc1N1C(=O)c2cccc3c(N)ccc(c23)C1=O`: the inhibition was 0.48% (active).

As for `COc1ccccc1C1CCN(c2ccc([N+](=O)[O-])cn2)CC1`, the inhibition is 0.16%.
